This passage reports outcome and AC50 results from PubChem BioAssay (EPA / NIEHS).

The term AC50 denotes the concentration at which the activity in the assay is half-maximal.

SMILES strings stand for the structures. Activity calls are given as the source filed them. Rule for the calls: active = hit-call score of the fitted dose curve at least 0.9, where 1 is the maximum; inactive = score below 0.9.

Read-out in the assay: Interleukin-1 alpha (IL1a), IL1A (gene 3552)
The experiment in a line: BSK_KF3CT_IL1a: BioMAP Diversity Plus: KF3CT Assay for Interleukin-1 alpha (IL1a) Biomarker Activity (AID 2283070). To be noted: primary human keratinocytes with fibroblasts; actives raise or lower the signal. The protocol:
BSK_KF3CT is a cell-based, multiplexed-readout assay that uses keratinocytes and foreskin fibroblasts, a human skin primary cell co-culture, with measurements taken at 24 hours after chemical dosing in a 96-well plate.BSK_KF3CT_IL1a is an assay component measured in the BSK_KF3CT assay. It measures IL-1a antibody related to regulation of gene expression using ELISA technology.Data from the assay component BSK_KF3CT_IL1a was analyzed into 1 assay endpoint. This assay endpoint, BSK_KF3CT_IL1a, was analyzed with bidirectional fitting relative to DMSO as the negative control and baseline of activity. Using a type of binding reporter, gain or loss-of-signal activity can be used to understand changes in the signaling as they relate to the gene IL1A. Furthermore, this assay endpoint can be referred to as a primary readout, because this assay has produced multiple assay endpoints where this one serves a signaling function. To generalize the intended target to other relatable targets, this assay endpoint is annotated to the cytokine intended target family, where the subfamily is interleukins.
The levels of cell surface (or secreted, indicated by the prefix "s") biomarker endpoints were measured by ELISA. Overt cytotoxicity to cells in confluent adherent cultures (all systems other than the BT system) was assessed by measuring total protein levels using sulforhodamine B (SRB) staining in parallel cultures at the time of biomarker measurements, indicated as SRB endpoints. For proliferation assays for adherent cell types, individual cell types are cultured at sub-confluence and relative cell numbers quantified by SRB staining at time points optimized for each system (48 h: 3C and CASM3C systems; 72 h: BT and HDF3CGF systems; 96 h: SAg system). SRB was performed by staining cells with 0.1% SRB after fixation with 10% TCA and reading wells at 560 nm.Viability and proliferation of PBMC (T cells) was quantified by Alamar Blue reduction for the SAg and BT systems. For PBMC viability (referred to as PBMC Cytotoxicity within the assay endpoint names), cells were plated (75,000/well in a 96-well plate) and then chemical samples added for 1 h before addition of activators, SEB and TSST-1 (20 ng/mL final concentration each). Cells were incubated for 90 h. Then, Alamar Blue (20 uL/well) (Invitrogen, Cat DAL1100) was added for 6 h, and the plates were read with a fluorescence microplate reader at 546/580 nm (excitation/emission). For PBMC proliferation, cells were plated and activated as above but incubated for only 16 h prior to addition of Alamar Blue. Plates were read after 6 h.
`CCO[Si](CCCNC(N)=O)(OCC)OCC`: the result was inactive.

Take `Oc1ccccc1`: the outcome was inactive. In the case of `CO[C@H]1/C=C/O[C@@]2(C)Oc3c(C)c(O)c4c(O)c(c(/C=N/N5CCN(C)CC5)c(O)c4c3C2=O)NC(=O)/C(C)=C\C=C\[C@H](C)[C@H](O)[C@@H](C)[C@@H](O)[C@@H](C)[C@H](OC(C)=O)[C@@H]1C`, the outcome was inactive. For the compound `O=C(OCCCCCCOC(=O)c1ccccc1)c1ccccc1`, the outcome was inactive. For the compound `CCCCCCCCOC(=O)c1cc(O)c(O)c(O)c1`, the AC50 is 25.5 µM (active). On to `CC(C)(C)c1cc(/C=C2\SC(N)=NC2=O)cc(C(C)(C)C)c1O`, for which the outcome was inactive. In the case of `O=C(O)c1ccccc1C(=O)OCc1ccccc1`, the outcome was inactive. Consider `Cc1cccc2ccccc12`, for which the result was inactive.

For `O=c1[nH]sc2ccccc12`, the AC50 was 13.7 µM (active). For the compound `COc1cccc([C@H](O)C2CCN(CCc3ccc(F)cc3)CC2)c1OC`, the result was inactive. With `CCCCCCCCCCCCO`, the AC50 was 30.6 µM (active). Regarding `COCC(C)OCC(C)OCC(C)O` (stereo not given), the outcome was inactive. With `NCc1cccc(C2CCN(C(=O)c3ccc(C#Cc4ccccc4F)o3)CC2)c1`, the AC50 was 12.3 µM (active). `Cc1ccc(C(C)C)cc1`: the outcome was inactive. With `Cc1c2ccccc2c(C)c2c1ccc1ccccc12`, the outcome was inactive. As to `O=C(Nc1ccc(Cl)cc1)Nc1ccc(Cl)c(Cl)c1`, the result was inactive. On the same count and under the same terms, to `CCCCCCCCCC(=O)O` belongs “inactive”; to `OC12N=C(c3ccccc3)SC1Cc1cc(Cl)ccc12` (stereo not given), “inactive”.

Turning to `Cc1cc2c(cc1C(F)(F)F)N(C(=O)Nc1ccc(Oc3cccnc3C)nc1)CC2`, the AC50 was 15.5 µM (active). Same read-out and setting: to `NC(=O)c1nc(-c2cccc(-c3cc(F)ccc3OCC(F)(F)C(F)(F)F)c2)n[nH]1` belongs 41.2 µM (active). With `CC[C@H](NC(=O)c1cc(F)ccc1NS(=O)(=O)c1cccc2cccnc12)c1ccccc1`, the outcome was inactive. For `O=C(O)Cn1c(=O)n(Cc2ccc(Br)cc2F)c(=O)c2ccc(Cl)cc21`, the outcome was inactive. In the case of `Cc1oc2c(NC(=O)c3c(Cl)cccc3Cl)cccc2c1C(C)(C)O`, the result was inactive. With `CCN(Cc1cccc(S(=O)(=O)O)c1)c1ccc(C(=C2C=CC(=[N+](CC)Cc3cccc(S(=O)(=O)O)c3)C=C2)c2ccccc2S(=O)(=O)[O-])cc1`, the result was inactive. Still for that read-out and setting: to `Cc1cn([C@H]2C[C@H](N=[N+]=[N-])[C@@H](CO)O2)c(=O)[nH]c1=O` belongs “inactive”; to `Oc1ccc2ccccc2c1`, “inactive”; to `Cc1ccc2oc(CN(Cc3ccccc3)C(=O)Nc3c(F)cc(F)cc3F)c(-c3ccc(Cl)cc3)c2c1`, “inactive”.

Turning to `CCCCOC(=O)CC(CC(=O)OCCCC)(OC(C)=O)C(=O)OCCCC`, the result was inactive. For the compound `O=C(O)Cc1cc(I)c(Oc2ccc(O)c(I)c2)c(I)c1`, the outcome was inactive.

As to `CC/C(=C(/CC)c1ccc(O)cc1)c1ccc(O)cc1`, the AC50 is 28 µM (active).

As for `CCN(Cc1cccnc1)C(=O)c1cccc(Cl)c1[C@]1(C)C(=O)N(Cc2ccc(OC)cc2OC)c2ccc(Cl)cc21`, the outcome was inactive. Regarding `CC(=O)N1CCN(c2ccc(OC[C@H]3CO[C@](Cn4ccnc4)(c4ccc(Cl)cc4Cl)O3)cc2)CC1`, the AC50 is 33.6 µM (active).

Regarding `CC(C)(c1cc(Br)c(O)c(Br)c1)c1cc(Br)c(O)c(Br)c1`, the AC50 was 5.97 µM (active).

For the compound `CCCCOC(=O)c1ccc(O)cc1`, the result was inactive. With `CN(C[C@@H](CC[N+]12CCC(C3CCCCC3)(CC1)CC2)c1ccc(Cl)c(Cl)c1)C(=O)c1cc(C(F)(F)F)cc(C(F)(F)F)c1`, the AC50 was 11.2 µM (active). Regarding `O=C1c2ccccc2C(=O)N1CCc1noc(-c2ccc(CN3CCCCCC3)s2)n1`, the result was inactive. Consider `CC[C@@H]1C[C@H](N(Cc2cc(C(F)(F)F)cc(C(F)(F)F)c2)C(C)=O)c2cc(C(F)(F)F)ccc2N1C(=O)OC(C)C`, for which the outcome was inactive. Still for that read-out and setting: the result for `O=C=NCCCCCCN=C=O` reads “inactive”; that for `C[C@]12CC[C@@H]3c4ccc(O)cc4CC[C@H]3[C@@H]1CCC2=O`, “inactive”; that for `CCN(CC)C(=O)c1cc(S(=O)(=O)Cc2ccccc2)c(N2CCC(c3ccccc3)CC2)cc1N(CC)CCN(C)C`, “inactive”.
